A short description of the assay: NCI Yeast Anticancer Drug Screen. Data for the wt1 strain (AID 149).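 Further: 0% = growth of vehicle-treated wt1 cultures.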 The conditions noted are these: S. cerevisiae wt1 strain (SPY 50644) growth inhibition, hits give high values. As for the experimental part:
Growth inhibition of yeast strains with defined genetic alterations is measured as a screen for potential anti-cancer activity. Selected strains with alterations in DNA damage repair or cell cycle control were exposed to compounds and growth inhibition was measured relative to vehicle treated controls. The strain used in this assay is wt1

The text below walks through data of PubChem BioAssay (NCI).

Molecules are shown by their SMILES. Compounds without any hit were thinned out: in the full panel of roughly 79,000, 15% have a hit. Values without a mark were called inactive. Calls of active or inactive are those of the source. No stated cut-off is given here; in the data, active means growth inhibition above about 70%; inactive means the rest.

As for `CN(CCN(C)Cc1ccccc1)Cc1ccccc1`, the growth inhibition was -16% (at 1.2 µM); -9% (at 3.7 µM); -12% (at 11.0 µM); 0% (at 33.0 µM); 14% (at 100.0 µM).
The corresponding values for `CC(O)=NC(Cc1ccc2ccccc2c1)C(O)=NC(Cc1ccc(Cl)cc1)C(O)=NC(Cc1c[nH]c2ccccc12)C(O)=NC(CO)C(O)=NC(Cc1ccc(O)cc1)C(O)=NC(CCCN=C(N)N)C(O)=NC(CC(C)C)C(O)=NC(CCCN=C(N)N)C(=O)N1CCCC1C(O)=NC(C)C(=N)O` (stereo not given) are -2%, -4%, -5%, -3% and -1%.
The corresponding values for `CCCCOC(=O)Nc1ccc(C)c(NC(=O)OCCCC)c1` are -6%, -2%, -7%, 46% and 12%.
Taken in the same sequence, the figures for `CCCCc1nnc(NS(=O)(=O)c2ccc(C)cc2)s1` were -35%, -32%, -18%, 19% and 84% (active).
As for `COC1CCC(O)C(/C=C/[N+](=O)[O-])C1` (stereo not given), the growth inhibition is 3% (at 1.2 µM); 18% (at 3.7 µM); 99% (active) (at 11.0 µM); 99% (active) (at 33.0 µM); 99% (active) (at 100.0 µM).
Regarding `Oc1cccc2cc(Cl)cnc12`, the growth inhibition runs as follows: (at 1.2 µM) -28%; (at 3.7 µM) -39%; (at 11.0 µM) 20%; (at 33.0 µM) 96% (active); (at 100.0 µM) 98% (active).
Taken in the same sequence, the figures for `O=C(COC(=O)c1ccccc1)c1ccc(Br)cc1` were 2%, -4%, 8%, 99% (active) and 97% (active).
Turning to `O=C1C=C(Cl)C(=O)C(c2ccc(Cl)cc2)=C1`, the growth inhibition reads like this: (at 1.2 µM) 1%; (at 3.7 µM) 5%; (at 11.0 µM) 21%; (at 33.0 µM) 97% (active); (at 100.0 µM) 97% (active).
